Structures are written as SMILES.

This test is described as follows: basal RPMI8226 viability, no added stimulus, profiling panel, cell-based, calcein-AM fluorescence, 48 h, PK04 Diversity Set (AID 1166).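 Further: cells grown under basal conditions without added stimulus; test concentration not given here.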 Particulars: RPMI8226 myeloma viability, higher = more signal.
`COc1ccc([Si](C)(C)[C@@H]2[C@@H](CCn3cc([C@H](O)c4ccccc4)nn3)O[C@]3(C(=O)N(c4ccccc4)c4ccccc43)[C@H]2C)cc1`: the z-score was -3.91.

On to `CCN(CC)c1ccc(N2CC=CC34O[C@@H]5C=CCCOC(=O)C5[C@H]3C(=O)N(CCO)[C@@H]4C2=O)cc1` (stereo partly specified), for which the z-score is -0.073.

For `COc1ccc([Si](C)(C)[C@H]2[C@H](CCO)O[C@@]3(C(=O)N(Cc4ccc(N5C(=O)c6ccccc6Oc6ccccc65)cc4)c4ccccc43)[C@@H]2C)cc1`, the z-score is -4.04.

As for `CC(C)CNC(=O)[C@@]1(C)c2ccccc2C(=O)N(Cc2cc(C(F)(F)F)cc(C(F)(F)F)c2)[C@H]1c1ccc(CO)cc1`, the z-score is 0.208.

For the compound `[N-]=[N+]=NC[C@H](Cc1ccccc1)NC(=O)c1ccccc1`, the z-score is 0.661.

For `CN(C)C(=O)[C@]1(CCS(=O)(=O)c2ccccc2)N=C(c2ccc(OCCCO)cc2)O[C@@H]1c1ccccc1`, the z-score is -0.76.

For the compound `O=C(CS)NCCCCCNC(=O)[C@@H]1C[C@@H]2C(=O)N[C@@H](Cc3ccccc3)C(=O)N2[C@@H]1c1cccc(OCCO)c1`, the z-score is 0.521.

Regarding `CN1C(=O)C2C=CC(C(O)c3ccc(F)cc3)N(NC(=O)OC(C)(C)C)C2C1=O` (stereo unspecified), the z-score was -0.0542.

For the compound `[N-]=[N+]=NCc1ccccc1[C@@H]1OC(c2ccc(OCCCO)cc2)=N[C@]1(Cc1ccccc1)C(=O)NCCN1CCOCC1`, the z-score was 0.185.

Consider `[N-]=[N+]=Nc1ccccc1[C@@H]1OC(c2ccc(OCCCO)cc2)=N[C@]1(Cc1ccccc1)C(=O)NCc1ccccc1`, for which the z-score is -3.8.

As to `CO[C@H]1O[C@H](CO)[C@@H](OC(=O)Nc2ccc(C#N)cc2)[C@@H]2OC(=O)[C@H](Cc3cccc(Br)c3)C/C=C/C[C@@H](Cc3cccc(Br)c3)C(=O)O[C@@H]12`, the z-score was -0.487.

In the case of `CC(C)C[C@@H]1NC(=O)[C@@]23C(=O)N[C@@H](Cc4ccccc4)C2[C@H](C)[C@@]2(C)O[C@H]2C3/C=C/C/C=C\CNC(=O)[C@@H](C)NC1=O` (stereo partly specified), the z-score was -1.12.

Regarding `COCCOC(=O)N1C(=O)[C@@]2(c3cc(C#CCC(C(=O)OC)C(=O)OC)ccc31)[C@H](c1ccc(O)cc1)N1[C@H](c3ccccc3)[C@H](c3ccccc3)OC(=O)[C@H]1[C@@H]2C(=O)NC[C@H](O)c1ccccc1`, the z-score is -4.3.

Take `C=CCC(OC(C)=O)[C@@H]1[C@@H](N(Cc2ccc(-c3cccc(C(F)(F)F)c3)o2)C(=O)c2ccc(C)cc2)c2cc(OCCCO)ccc2N1C(=O)Cc1ccc(OC)cc1` (stereo partly specified): the z-score was 0.002.

For `CCCCC(=O)N(CCN1CCOCC1)[C@@H]1CC(C(=O)NCCO)=C[C@H](Oc2c(I)cc(CO)cc2OC)[C@H]1O`, the z-score was -0.157.

Turning to `O=C1NC(=O)C2C1C=CC(C(O)c1ccccn1)N2Nc1ccc(Cl)cc1Cl` (stereo unspecified), the z-score was -0.54.

As to `C=CCC(OC(C)=O)[C@@H]1[C@@H](N(Cc2ccc(-c3cccc(C(F)(F)F)c3)o2)C(=O)Cc2ccc(OC)cc2)c2cc(OCCCO)ccc2N1C(=O)Cc1ccc2ccccc2c1` (stereo partly specified), the z-score was -1.14.

For `C=C[C@@H](C)[C@H](O)c1ccc(OCCO)cc1`, the z-score is -0.289.

Consider `O=C1O[C@H](c2ccccc2)[C@H](c2ccccc2)N2[C@H]1[C@@H](C(=O)N1CCCCCCC1)[C@]1(C(=O)Nc3ccc(C#CC4(O)CCCCCC4)cc31)[C@H]2c1ccccc1OCCO`, for which the z-score was -0.908.

In the case of `O=C1O[C@H](c2ccccc2)[C@H](c2ccccc2)N2[C@H]1[C@@H](C(=O)N1CCCCCCC1)[C@]1(C(=O)Nc3ccc(C#CC4(O)CCCCCC4)cc31)[C@H]2c1ccc(O)cc1`, the z-score is -1.59.

For `COCCOC(=O)N1C(=O)[C@@]2(c3ccccc31)[C@H](c1ccc(OCCO)cc1)N1[C@H](c3ccccc3)[C@H](c3ccccc3)OC(=O)[C@H]1[C@@H]2C(=O)N1CCCCCCC1`, the z-score was -0.846.

`CC(=O)NCCCC[C@@H]1NC(=O)[C@@H]2C[C@H](C(=O)NCCCCCCN)[C@H](c3cccc(OCCO)c3)N2C1=O`: the z-score is -0.413.

Turning to `[N-]=[N+]=Nc1ccccc1C[C@]1(C(=O)O)N=C(c2ccc(OCCCO)cc2)O[C@H]1c1ccccc1N=[N+]=[N-]`, the z-score is -1.43.

In the case of `CCN(CC)c1ccc(N2CC=CC34O[C@@H]5/C=C\CCC(C)OC(=O)C5[C@H]3C(=O)N(C(C)CO)[C@@H]4C2=O)cc1` (stereo partly specified), the z-score is 0.388.

Turning to `O=C(O)[C@H]1C[C@H]2C(=O)N[C@@H](Cc3ccccc3)C(=O)N2[C@H]1c1cccc(OCCO)c1`, the z-score is -0.958.

As to `CCCCCCCCCCC(O)C1C=CC2C(=O)N(C)C(=O)C2N1Nc1cc(OC)c(OC)c(OC)c1` (stereo unspecified), the z-score is -4.07.

For `C=CCN1C(=O)[C@]2(O[C@H](CCO)[C@@H]([Si](C)(C)c3ccc(OC)cc3)[C@@H]2C)c2cc(N3C(=O)COc4ccccc43)ccc21`, the z-score is -4.36.

For the compound `CCOC(=O)C1=CCC(c2ccccc2)N(S(=O)(=O)c2ccc([N+](=O)[O-])cc2)C1` (stereo unspecified), the z-score is 0.0811.

Take `CCOC(=O)C1=C[C@@H](c2ccccc2)N(S(=O)(=O)c2ccc(C)cc2)[C@H]1c1ccccc1`: the z-score is -1.16.

As for `C=CCNC(=O)[C@@H]1[C@H]2C(=O)O[C@H](c3ccccc3)[C@H](c3ccccc3)N2[C@H](c2ccc(O)cc2)[C@@]12C(=O)Nc1ccc(C#CCC(C(=O)OC)C(=O)OC)cc12`, the z-score is -4.52.

`C=C[C@@H](C)[C@@H](OC(=O)Nc1ccc(SC)cc1)c1ccc(OCCO)cc1`: the z-score is -0.425.

For `COc1cc(NN2C(C(O)c3cc(OC)c(OC)c(OC)c3)C=CC3C(=O)N(c4ccccc4)C(=O)C32)cc(OC)c1OC` (stereo unspecified), the z-score is -0.373.

`COc1ccc([Si](C)(C)[C@@H]2[C@@H](CC(=O)N3Cc4ccccc4C[C@H]3CO)O[C@]3(C(=O)N(Cc4ccc(N5CCC5=O)cc4)c4ccccc43)[C@H]2C)cc1`: the z-score is -1.76.

For `CN(C)C(=O)[C@@]1(CCC(=O)OC(C)(C)C)N=C(c2ccc(OCCCO)cc2)O[C@H]1c1ccccc1CN=[N+]=[N-]`, the z-score was -0.389.

With `CCOC(=O)C[C@H]1[C@H](OC(=O)c2ccccc2-c2ccccc2)[C@@H](NC(=O)c2ccccc2)c2cc(OCCCO)ccc2N1C(=O)c1ccccc1`, the z-score is -0.559.

Regarding `CN(C)CCCC[C@@H]1NC(=O)[C@@H]2C[C@H](C(=O)O)[C@H](c3cccc(OCCO)c3)N2C1=O`, the z-score is 0.312.

The record behind these values is PubChem BioAssay.
